# PubChem BioAssay (NCI)
# This is part of a sample that, as a whole, favours compounds with a hit. Of some 83,000 tested, about 20% had one in any assay.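 In brief: 96-well plates, 48 h treatment, single concentration, percent growth endpoint.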 A number with no mark means an inactive call. Activity calls are given as the source filed them. The calls were made as follows: active = growth percent below 10; inactive = the rest.
# System: CCRF-CEM leukemia
# Assay: NCI-60 one-dose screen, 48 h (100 = growth as untreated, 0 = no growth, -100 = all killed)
# Conditions: 10 µM unless noted
row,SMILES,growth
1,CCCCN(C=S)CCCC,95.7%
2,Cc1nc(C)c(C(=O)O)cc1C(=O)O,103%
3,CCOc1ccc(NC(=S)N2CCC(CCCC3CCN(C(=S)Nc4ccc(OCC)cc4)CC3)CC2)cc1,81.6%

# System: MOLT-4 leukemia
# Assay: as above
# Conditions: 10 µM unless noted
row,SMILES,growth
1,CC(=O)C1C(=O)C(=O)N(c2ccc(Cl)c(Cl)c2)C1=O (stereo not given),91.5%
2,NNc1ncnc2nc[nH]c12,56.2%
3,CC1(C)CC(=O)C=C(N)C1,59.5%
4,O=C1Nc2ccccc2/C1=C\c1ccccc1O,74.6%
5,C=CCc1cc(OC)c(OC)c(OC)c1,104%
6,COCC(N)=O,98.5%
7,C/C(O)=C(/C=N/C(=S)Nc1ccccc1)C(=O)Nc1ccccc1C,96.9%
8,CSc1nsc(N)n1,97.9%
9,c1ccc(Oc2c3ccccc3nc3ccccc23)cc1,14.5%
10,NC(CSSCC(N)C(=O)O)C(=O)O (stereo not given),-9.51% (active)
11,O=C(O)c1c[nH]c2ccccc2c1=O,90%
12,CC(C)N1CC(=O)N2CSCC2C1=O (stereo not given),111%
13,O=C(Oc1ccccc1Cl)c1ccc(Cl)cc1Cl,110%
14,CN(C)c1ncnc2c1cnn2C,117%
15,CC(=O)NNC(=S)/N=C\C(C(=O)c1ccccc1)=C(/O)c1ccccc1,93%
16,C=CC(C)C(C)(C)O (stereo not given),95.2%
17,C=COC(=O)CCOCC(CC)CCCC (stereo not given),93.9%
18,CCCCCCCCCCCCSC1=C(Cl)C(=O)C(OC)=C(OC)C1=O,-4.73% (active)
19,Cc1onc(-c2c(F)cccc2Cl)c1-c1ncc(-c2ccc(Br)cc2)o1,16.9%

row,SMILES,growth
1,CC(=O)/C(C)=N\OC(=O)Nc1ccccc1,90.4%
2,Cc1ccc(S(=O)(=O)Oc2ccc3sc4c(CO)ccc(NCCN(C)C)c4c(=O)c3c2)cc1,-34.6% [100 µM] (active)
3,Cc1cccc(-[n+]2noc(N)n2)c1,72.8%
4,O=C(NCc1ccccc1)c1cccc([N+](=O)[O-])c1,102%
5,C/C(Cc1ccccc1)=N\O,5.17% (active)
6,CCCCCC/C=C\CCCCCCCCCc1cc(O)cc(OC)c1O,2.69% (active)
7,CC1(C)OC2C(CO)OC(n3ccc(=O)[nH]c3=O)C2O1 (stereo not given),92.3%
8,C/C=C/C1OCC(CC)C(CCC)O1 (stereo not given),94%
9,O=c1nc(Nc2cccc(Cl)c2)oc2cc(Cl)oc(=O)c12,21.5%
10,NC(CO)(CO)c1ccccc1,108%
11,ClCC(Cl)[C@@H]1CC2C=CC1C2 (stereo not given in full),114%
12,CN=S(=O)(OCCCCCOS(=O)(=NC)c1ccc(C)cc1)c1ccc(C)cc1 (stereo not given),78.6%
13,CCCCN(C=S)CCCC,91.4%
14,CCCCCCCCCc1ccc(OC(C)=O)cc1,108%
15,Cc1nc(C)c(C(=O)O)cc1C(=O)O,103%
16,CC(=O)N(CCCCCCN(C(C)=O)C(C)=O)C(C)=O,113% [100 µM]
17,CN1CCCN(C(c2ccccc2)c2ccc(Br)cc2)CC1 (stereo not given),55.5%
18,CCOc1ccc(NC(=S)N2CCC(CCCC3CCN(C(=S)Nc4ccc(OCC)cc4)CC3)CC2)cc1,73.7%
